# Source: PubChem
# Tg IFNy HTS: inhibitors of Toxoplasma gondii growth with IFN-gamma | Toxoplasma gondii growth in IFN-gamma-treated host cells; stronger effect = lower value | activity change, negative = inhibition, % (no concentration beside the values) | 69,000 tested, 3.8% active; in the data active means activity change below about -70%, passing the limit was not always enough;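 further: host cells are HeLa cells infected with Toxoplasma gondii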
# * hit, by the source's call; ! = not confirmed by another sample. Only a selection was taken, and hits are over-represented in it overall.
SMILES,Tg IFNy HTS
Cc1ccc(Cl)cc1N(CC(=O)Nc1c(F)cccc1F)S(C)(=O)=O,-75.7*
Nc1ncnc2c1c(-c1cnc3[nH]ccc3c1)nn2C1CCCC1,-77.5*
CNC(=O)c1ccc(-c2nc(CN3CCN(S(=O)(=O)c4ccc(OC)cc4)CC3)c(C)o2)cc1,13.6
Cc1cc(C)c(S(=O)(=O)NCCCn2ccnc2)c(C)c1,-35.8
O=C1CCCc2c1c1ccccc1n2Cc1ccccc1,-46.7
CCOC(=O)c1cnc(-c2cccs2)nc1Sc1ccc(Cl)cc1,-42.6
O=C(CCn1cnc2cc(-c3noc(-c4cc5cc(Cl)ccc5[nH]4)n3)ccc21)N1CCCC1,11.0
CCOc1ccc(C(=O)NCCc2sc(-c3ccc(C)cc3)nc2C)cc1,2.4
CSc1cccc(CN2CCN(C)C3(CCN(C(=O)N(C)C)CC3)C2)c1,-4.1
Cc1cccc(-c2nc(Cc3noc(COc4ccccc4)n3)c(C)o2)c1,-22.2
Cc1ccc(S(=O)(=O)N2C[C@H]3C[C@H](NC(=O)c4nn(C)cc4-c4ccno4)[C@H]3C2)cc1,-9.5
OCCSc1ccc(Cc2ccc(SCCO)cc2)cc1,36.0
COc1ccc(Cl)cc1NC(=O)N1CCc2nc(-c3ccccc3)sc2C1,26.3
COc1ccc(S(=O)(=O)Nc2ccc3c(c2)C(=O)N([C@H](C)CO)C[C@@H](C)[C@@H](CN(C)Cc2ccc(C(F)(F)F)cc2)OCCCC[C@@H](C)O3)cc1,-11.1
CCOC(=O)c1ccc(NC(=O)Cn2c(=O)cc(-c3nc(C)no3)c3ccccc32)cc1,-12.1
CC1(C(=O)NCc2ccc(F)cc2F)CCN(C(=O)c2ccccc2)CC1,29.7
COc1cc(C)c(C)cc1S(=O)(=O)NCCc1csc(-c2ccc(Cl)cc2)n1,-12.1
Cc1onc(-c2ccccc2Cl)c1C(=O)Nc1sc2c(c1C#N)CCC2,42.0
O=C(NCCN1CCOCC1)c1csc(-c2ccc(N3CCCC3)nc2)n1,-99.6*
CCN1C(=O)CC(c2cnn(C)c2)C12CCN(c1ccc(C)nn1)CC2 (configuration not stated),-16.6
Cn1nnnc1SCC(=O)N1CCOCC1,-2.5
CCOc1ccccc1-c1nc(Cn2nnc(C(=O)Nc3ccccc3OC)c2C)c(C)o1,-19.2
CCc1cnc(C)nc1N1CCCC(N2CCN(c3ccccc3C)CC2)C1 (configuration not stated),-23.5
CCOc1ccc(-c2cn(CC)nc2C)cc1,183.4
CCN(CC)c1ncnc2c1cnn2CC(=O)NC1CC1,129.5
SMILES,Tg IFNy HTS
O=C(NCc1cccnc1)C1=NOC2(CCCN(C(=O)Cc3cccc(F)c3)C2)C1 (configuration not stated),0.8
Cc1occc1C(=O)N1CCC2(CC(Nc3ncccc3F)CO2)C1 (configuration not stated),7.2
Nc1ccnc(N2CC(c3cccnc3)C2)n1,3.5
Cc1ccsc1-c1nc(CN(C)CC2(CO)CCOCC2)c(C)o1,-3.3
COc1ccccc1-c1nc(CN(C)S(=O)(=O)c2ccc(C)cc2C)c(C)o1,-104.4*
NS(=O)(=O)c1ccc(CCC(=O)N[C@@H]2CCC(=O)N[C@H]2c2ccsc2)cc1,24.1
Cc1ccc(S(=O)(=O)N(C)Cc2nc(-c3ccccc3C)oc2C)c(C)c1,-13.3
CCCCOC(=O)c1ccc(OS(=O)(=O)c2ccc(Cl)cc2)cc1,72.2
Fc1ccccc1CN(Cc1cccnc1)Cc1ccc(N2CCCC2)c(F)c1,-5.9
COc1ccc(-c2nccc(C(F)(F)F)n2)cn1,61.8
C[C@]12CCC3c4ccc(O)cc4CCC3C1CC[C@@H]2O (some centres not stated),-73.7*
COc1ccccc1-c1ccc2c(c1)[C@H]1[C@H](CCN1Cc1ccccc1F)[C@@H](CO)N2,-56.2
Cc1ccc2[nH]c3c(c2c1)CCNC31C(=O)Nc2ccccc21 (configuration not stated),36.0
O=C(Cn1c(=O)c(S(=O)(=O)c2ccccc2)cc2ccccc21)NCc1ccc(F)cc1,-3.6
Cc1ccc(S(=O)(=O)Nc2ccc3c(c2)C(=O)N([C@H](C)CO)C[C@H](C)[C@@H](CN(C)Cc2ccc(C(F)(F)F)cc2)O3)cc1,14.3
COc1cccc(C(=O)N2CCc3nc(N4CCCC4)nc(NC(C)C)c3C2)c1,-109.9*
O=C(c1ccccc1)n1ccc(-c2cccs2)n1,-22.9
CCOc1ccc2nc(SCc3ccccc3)c(C#N)cc2c1,-102.5*
Cc1nn(CC(C)C)cc1S(=O)(=O)N(C)Cc1nonc1C,-26.9
CCc1ccc(CNC(=O)c2nc(Nc3cccc(C)c3)c3ccccc3n2)cc1,-98.5*
c1coc(-c2nnc3n2C2(CCCC2)Cc2ccccc2-3)c1,39.7
O=S(=O)(c1ccc(Br)s1)N1CCC2(CC1)Nc1ccccc1-n1cccc12,17.4
O=C(Nc1ccccc1OCc1ccccn1)c1cnc(-c2ccc(Cl)cc2)nc1,-40.2
COc1ccc(NC(=O)c2ccc(-c3ccc(-c4noc(C)n4)cc3C)cc2)cc1N1CCN(C)CC1,-71.5*!
Cc1ccc2c(CN3CCN(Cc4nc(-c5ccccc5C)oc4C)CC3)cc(=O)oc2c1,8.3
SMILES,Tg IFNy HTS
CCc1ccc(NC(=O)Cn2ncc3c(N4CCN(c5ccccn5)CC4)ncnc32)cc1,-41.2
O=C1c2cccc3cccc(c23)C(=O)N1Cc1ccco1,-26.8
O=C(CCc1c[nH]c2ccccc12)NC[C@@H]1CCNC[C@H]1O,5.8
Cc1ccc(C(=O)Nc2ccc(-c3nc(Cn4nc(C)c(C)c4C)c(C)o3)cc2)cc1,-87.9*
CN(C)C(=O)N1Cc2cncn2CC(COc2ccc(C#N)cn2)C1 (configuration not stated),1.6
CN(C)CCCNC(=O)c1ccc2ccc(N3CCN(Cc4cccnc4)CC3)n2c1,-86.8*
Cc1ccsc1C(=O)N1CCc2nc(N3CCOCC3)nc(NC(C)C)c2C1,-20.4
Cn1cnnc1Sc1nc2c(c(=O)n(C)c(=O)n2C)n1C,-1.2
COc1cc(Cl)cc(C(=O)N2CCC(O)(CN(C)C)C2)c1 (configuration not stated),-1.8
CC(C)CNC(=O)CC1CC2(CCN(Cc3cnn(C)c3)CC2)Oc2ccccc21 (configuration not stated),-39.1
Fc1ccc(-n2cc(CCCCN3CCC4(CC3)OCc3ccccc34)c3ccccc32)cc1,-75.9*
CN(C)C/C=C/C(=O)Nc1cc2c(Nc3ccc(F)c(Cl)c3)ncnc2cc1O[C@H]1CCOC1,-75.2*
CC(=O)N(C)Cc1ncn2c1CN(C(=O)C1CCCO1)CCC2 (configuration not stated),-1.4
Cc1onc(-c2ccccc2)c1CNC(=O)C1CCN(c2nccc(C(F)(F)F)n2)CC1,-66.2
